Screen size: about 200,000 compounds; about 860 (0.43%) were called active. For the sample, actives were picked, then their nearest neighbours and some compounds at random. A number with no mark means an inactive call. Calls come from the whole dose curve; as a rule, active = well fitted inhibition curve with a large enough effect; inconclusive = small, poorly fitted or top-dose-only effect; inactive = flat fitted curve, though single readings scatter.

The text below walks through data of PubChem BioAssay AID1478 (National Center for Advancing Translational Sciences (NCATS), 2009).
Potency is the fitted concentration of half-maximal effect.

Sequence of Cruzipain (Trypanosoma cruzi) (P25779 123-467 limits assumed): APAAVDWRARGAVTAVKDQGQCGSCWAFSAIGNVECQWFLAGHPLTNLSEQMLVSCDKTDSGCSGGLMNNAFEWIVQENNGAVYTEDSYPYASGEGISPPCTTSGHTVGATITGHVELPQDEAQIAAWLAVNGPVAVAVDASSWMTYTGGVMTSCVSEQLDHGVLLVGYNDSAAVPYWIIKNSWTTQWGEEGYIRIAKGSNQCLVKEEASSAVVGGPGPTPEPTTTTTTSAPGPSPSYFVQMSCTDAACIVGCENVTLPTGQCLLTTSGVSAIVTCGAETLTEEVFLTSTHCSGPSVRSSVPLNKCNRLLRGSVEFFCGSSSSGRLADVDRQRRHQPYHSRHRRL

The target in this assay is Cruzipain (Trypanosoma cruzi) (UniProt P25779). As to the kind of experiment: qHTS Assay for Promiscuous and Specific Inhibitors of Cruzain (with detergent). Note: nearly all actives have a fitted effect of over 40% in size. To be noted: purified cruzain, Z-FR-AMC fluorescence, 0.01% Triton. As for the experimental part:
Cruzain (3.4.22.51) is a cysteine protease from the tropical parasite Trypanosoma cruzi. Dual qHTS experiment was performed against the NCGC compound collection in order to 1) identify novel inhibitors of the enzyme and 2) profile the compound collection for promiscuous inhibitors operating via colloidal aggregation (by performing detergent-free and detergent-containing comparison screens). Cruzain was assayed by the use of fluorogenic coumarin-based substrate Z-FR-AMC: proteolytic cleavage releases AMC, whose fluorescence is measured at 360 nm excitation and 450 nm emission. Purified cruzain was supplied by the labs of Prof. James McKerrow and Brian Shoichet, UC San Francisco.
This assay had 0.01% Triton X-100 concentration. See also releated assay "qHTS Assay for Promiscuous and Specific Inhibitors of Cruzain (without detergent)" with 0.00005% Triton X-100.
See following references for additional details:
Assay Provider: Shoichet, Brian; University of California, San Fancisco
Screening Center PI: Austin, C.P.
Screening Center: NIH Chemical Genomics Center [NCGC]
Buffer: 100 mM Sodium Acetate, pH 5.5, 5 mM DTT, Triton X-100 concentration: 0.01%.
Buffer in columns 3 and 4 as negative control (no enzyme).
Substrate solution: 2 uM final concentration of Z-FR-AMC (catalog number I-1160, Bachem) dispensed throughout the plate.
Enzyme: 1.5 nM Cruzain final concentration in columns 1, 2, 5-48. Column 1 is neutral (100% activity). Column 2 contained titration of covalent inhibitor K11777, starting concentration 1 mM, then 1:2 dilution in duplicate).
Three uL of enzyme or buffer were dispensed to 1536-well Greiner black solid bottom plates. Compounds and controls (23 nL) were transferred via Kalypsys PinTool. The plates were incubated for 15 min at room temperature, and then 1 uL of substrate solution was added to start the reaction. The plates were immediately transferred to and read 4 times every 30 seconds for 2 min on ViewLux High-throughput CCD imager (Perkin-Elmer) using 360 nm excitation and 450 nm emission fluorescence protocol. The fluorescence intensity difference between the third and the first time points (time lapse of 60 seconds) was used to compute reaction progress.
Background: qHTS replaces the single test concentration by a dilution series.
`O=C(NCc1ccc2c(c1)CCN2C(=O)c1ccccc1)c1ccccc1`: the max response, negative = inhibition was 1.91%.
With `COC(=O)Cc1nc2ccccc2[nH]1`, the max response, negative = inhibition is 8.1%.
Still for that read-out and setting: for `CCc1ccccc1NC(=O)c1cnn(-c2ccc(F)cc2)c1C1CCNCC1` the value was -1.82%; for `COc1ccccc1CNC(=O)c1ccc(CS(=O)c2ccccc2Cl)o1` (stereo unspecified), -8.94%.
For the molecule `Cc1cc(C(=O)COC(=O)CNC(=O)c2ccc(F)cc2)c(C)n1Cc1ccco1`, the Potency is 14.1 µM (active).
Turning to `COc1ccc(Cl)cc1NC(=O)Cn1c(=O)c2ccccc2n2nncc12`, the max response, negative = inhibition is -4.81%.
`Cc1cc(-c2ccc(C)c(S(=O)(=O)N3c4ccccc4CC3C)c2)on1` (stereo unspecified): the max response, negative = inhibition was -1.84%.
On the same count and under the same terms, for `CC(Oc1ccc(Cl)cc1)C(=O)OCC(=O)Nc1ncc(Cl)cc1Cl` (stereo unspecified) the value was -4.76%.
In the case of `CCOc1ccc(/C=N/NC(N)=S)cc1`, the max response, negative = inhibition is -18.1%.
Consider `O=C(NCCN1CCN(Cc2ccccc2)CC1)c1cc2c(=O)[nH]c3ccccc3c2s1`, for which the max response, negative = inhibition was -12.6%.
As for `O=C(COc1ccccc1)NCCc1nc2ccccc2[nH]1`, the Potency is 15.8 µM (active).
Turning to `Cc1cc(C)nc(N(C#N)CC(=O)Nc2ccccc2)n1`, the max response, negative = inhibition is 7.7%.
Still for that read-out and setting: under `CCCCn1c(CCCNC(=O)CC)nc2ccccc21` stands -2.07%.
Same read-out and setting: under `COCCn1c(SCC(=O)c2cc(C)ccc2C)nc2cc(C(=O)NC3CCCC3)ccc2c1=O` stands -0.0872%; under `COc1ccc(Cl)cc1NC(=O)CNc1ccccc1F`, -7.98%.
In the case of `O=C(C1COc2ccccc2O1)N(Cc1cccnc1)c1nc2c(F)cc(F)cc2s1` (stereo unspecified), the max response, negative = inhibition was -3.06%.
Same read-out and setting: for `Cc1ccccc1-c1nc(SCC(=O)N(C)c2ccccc2)c2c(=O)n(C)c(=O)n(C)c2n1` the value was 0.835%; for `COc1ccc(OC)c(CNC(=O)Cn2nc(C)c3c(C)n(-c4ccccc4)nc3c2=O)c1`, -2.6%; for `Cc1ccc(-c2noc(-c3nnn(-c4cccc(C(F)(F)F)c4)c3N)n2)cc1`, 0.534%.
Consider `O=C(OCN1C(=O)c2ccccc2C1=O)/C(=C\c1ccco1)NC(=O)c1ccccc1`, for which the Potency is 0.316 µM (active).
With `CCCCCn1c(CCNC(=O)c2ccc(F)cc2)nc2ccccc21`, the Potency is 4.47 µM (active).
Take `Nc1cc(=O)nc(SCc2ccccc2)n1Cc1ccco1`: the max response, negative = inhibition was -10.9%.
With `O=C(CC1N=C2c3ccccc3N=C(SCc3ccc(F)cc3)N2C1=O)NCc1cccs1` (stereo unspecified), the max response, negative = inhibition is -4.42%.
Take `Cc1ccc(CNS(=O)(=O)c2ccc(C(=O)N(C)C)s2)cc1`: the max response, negative = inhibition is -0.386%.
Same read-out and setting: for `COc1cc(NC(=O)Nc2ccc(C)cc2)cc([N+](=O)[O-])c1` the value was -3.61%; for `CN(c1ccc(C(=O)NCc2ccccn2)cc1)S(C)(=O)=O`, 1.59%.
`CCCCCn1c(CCCNC(=O)c2ccccc2OC)nc2ccccc21`: the max response, negative = inhibition is -1.13%.
For the molecule `Cc1ccc(CSc2nc3ccsc3c(=O)n2CCC(C)C)cc1`, the max response, negative = inhibition was -1.1%.
`CCCCCn1c(=O)[nH]c2cc(C(=O)Nc3ccc(F)cc3)ccc2c1=O`: the max response, negative = inhibition was -0.504%.
On to `CNC(=O)c1cc2c(ccc3ccccc32)oc1=N`, for which the Potency is 28.2 µM (active).
As for `O=C(NCc1ccco1)c1cc(-c2cccnc2)nc2ccc(Cl)cc12`, the max response, negative = inhibition was -13.8%.
In the case of `COc1cccc(C(=O)NCC(=O)OCc2cc(=O)n3ccsc3n2)c1`, the max response, negative = inhibition was -1.65%.
The same measure, in the same setting: under `Cc1ccc(S(=O)(=O)NC(=O)COc2ccccc2C)cc1` stands -0.523%; under `CCCCn1c(=N)c(S(=O)(=O)c2ccccc2)cc2c(=O)n3cccc(C)c3nc21`, 0.669%.
As for `O=S(=O)(NCCc1nnc2ccc(SCc3ccc(Cl)cc3Cl)nn12)c1ccccc1`, the max response, negative = inhibition was -7.61%.
Take `O=C(Nc1ccc(Br)cc1)c1ccc(Br)c(S(=O)(=O)NCc2ccccc2)c1`: the max response, negative = inhibition was -3.54%.
On the same count and under the same terms, under `COc1ccc(CC(=O)NCCc2sc3nc(-c4ccc(OC)cc4)nn3c2C)cc1` stands -3.58%.
Take `c1ccc2cc3c(NCCN4CCOCC4)ccnc3cc2c1`: the Potency is 28.2 µM (active).
`CCC(=O)N1CCc2cc(CNS(=O)(=O)c3ccc(Br)s3)ccc21`: the max response, negative = inhibition is -0.767%.
Regarding `N=c1oc2ccccc2cc1C(=O)N/N=C/c1ccccc1`, the max response, negative = inhibition is -4.25%.
With `Fc1ccc2[nH]c3c(N4CCSCC4)ncnc3c2c1`, the max response, negative = inhibition is -6.83%.
The same measure, in the same setting: for `O=C(Nc1nnc(SCc2ccccc2)s1)c1ccco1` the value was 0.832%.
As to `CCOC(=O)c1c(C)[nH]c(CCC(=O)Nc2ccc(OC)c(OC)c2)c1C`, the max response, negative = inhibition is 2.38%.
Same read-out and setting: under `Cc1cc(C(=O)Nc2ccccc2N2CCOCC2)c2ccccc2n1` stands 7.98%.
Same read-out and setting: under `O=S(=O)(c1ccccc1)c1nc(-c2ccc(Cl)cc2Cl)oc1N1CCCCC1` stands -15.9%; under `O=C(CCn1c(=S)[nH]c2ccccc2c1=O)NCCCN1CCCC1=O`, 0.249%.
Take `Cc1ccc(Cn2c(CNC(=O)Cc3cccc(C)c3)nc3cccnc32)cc1`: the max response, negative = inhibition is -1.98%.
For the molecule `CCc1ccc(NC(=O)c2cnc3c(-c4ccccc4)c(C)nn3c2C)cc1`, the max response, negative = inhibition is -6.46%.
For the molecule `CC(=O)Nc1cc(C(=O)NCc2ccc(F)cc2Cl)ccc1Sc1ccc(Cl)cc1`, the max response, negative = inhibition was 1.77%.
As for `CCn1cc2nc(SCc3cccc(F)c3)n(CCc3ccccc3)c(=O)c2n1`, the max response, negative = inhibition was -3.27%.
Same read-out and setting: for `COc1ccccc1CNc1ccc(-c2nc(-c3ccccc3C)no2)cc1[N+](=O)[O-]` the value was -3.81%; for `CC(C)(C)c1ccc(C(=O)Nc2ccc3c(c2)CCCN3C(=O)c2cccs2)cc1`, -4.1%.
Still for that read-out and setting: under `COc1ccc(NC(=O)CSc2nnc(-c3nnn(-c4ccc(F)cc4)c3C)o2)cc1` stands -0.381%.
Still for that read-out and setting: under `CCN(CC)S(=O)(=O)c1nnc(NC(=O)COc2ccccc2Cl)s1` stands -2.1%.
As for `N#Cc1nc(N)nc(N(c2ccccc2)c2ccccc2)n1`, the Potency was 2.24 µM (active).
On to `CCN1CCCC1CNc1ncnc2c1[nH]c1ccc(F)cc12` (stereo unspecified), for which the Potency was 25.1 µM (active).
